# In the OligoGym collection:
# Biological target: CAPRIN1
# Assay: pooled miR-30 sensor sort-seq; sequence = guide strand
# Conditions: shRNA
# Further: reference of the scale not given here.
row,Sequence,sensor-assay potency score (higher = more potent)
1,TTTCTTGTCGATCACCCCGAGA,-1.14
2,TAGATAATAACTCTTCTGGTAA,-0.812
3,TTGACTGAAAAACACGCTCAAC,-1.28
4,TACAGGAACTTGATTAGGCTGA,0.0825
5,TTACATACTCTGTTGATTCAAC,0.0551
6,TATTGTTTTCTGAATATCTTGA,0.459
7,TAACATATTATGGTACACTGGC,0.119
8,TTTACATTGATTCCACTGCTAT,-0.568
9,TTGATAGCCAGAGTAATCCCGG,-0.0464
10,TTTCTGAATATCTTGACTTAGT,-0.78
11,AATATCTTGACTTAGTGCCATG,-1.68

# Biological target: CASK
# Assay: as above
# Conditions: shRNA
row,Sequence,sensor-assay potency score (higher = more potent)
1,ATTTGTGACTTGACACAGCGGC,0.473
2,TTCATGTGCCACTACGTCGTGA,-0.762
3,TACATCGTCGTACAACACTGAA,-1.22
4,TTTTGAAACTGTACCAGCCGAA,-0.413
5,TTGTGCTCTTACATAGATCTGT,0.417
6,TTTCTCTGTTGATACATCGTCG,-0.203
7,TAGTAGTGTGTGAAGATGCTGA,0.139
8,TAAAGCATTCCATCTGAGCTAT,-0.371
9,TTACATAGATCTGTCGTCCTTT,0.751
10,TAAAATACGCTTTAGTTCCTTT,-0.108
11,TATATGTCTCCAATAACTCTAC,-0.605
12,TAAGATGTCAGACTCCTTCTGC,0.313

# Biological target: CASP8
# Assay: as above
# Conditions: shRNA
row,Sequence,sensor-assay potency score (higher = more potent)
1,TTGAGGTGATGATAAATCCATT,-0.92
2,TTCTTGTCATCCTTGTTGCTTA,-0.496
3,TATTAATAGATGATCGACCCTC,-0.244
4,TTAGTGTGAAAGTAGGCTGAGG,-0.589
5,TACTGTGCAGTCATCGTGGGGC,0.503
6,TTGATTTGGGCACAGACTCTTT,-0.862
7,ATAGATAACAATCTGAATCATA,-0.657
8,ATAGTCGTTGATTATCTTCAGC,-0.538
9,TTTCTTGTCATCCTTGTTGCTT,-0.189
10,TTCATAGTTCACTTCAGTCAGG,-0.715
11,TTCATAGTCGTTGATTATCTTC,-0.794
12,TAACCTGCCTAACTCCACGTGC,-0.566
13,TAAACTTTGTCCAAAGTCTGTG,-0.0888
14,TTTCTGCTGAAGTCCATCTTTT,-1.01
15,TTTACTTTCAATAACCACCCTG,0.433
16,TAGTTGATAGATAACAATCTGA,-0.246
